Results as given in article PMC4552634, “A New Set of Chemical Starting Points with Plasmodium falciparum Transmission-Blocking Potential for Antimalarial Drug Discovery” (PLoS ONE, 2015).
Where two headings read alike, the source gives them in different places. Screen size: about 13,000 compounds; about 3,200 (25%) showed an effect of 50% or more. This is one part of the list.

Test system: P. falciparum stage V gametocytes
Parameters: BacTiter-Glo ATP luminescence viability of purified stage V gametocytes in 384-well plates, per cent inhibition versus DMSO
Details: 48 h, 5 µM, inhibitor

Row | SMILES | % Inhibition | % Inhibition (% Inhibition)
1 | CCc1c(CCNCCCCCCNCCc2ccc(OC)c(OC)c2CC)ccc(OC)c1OC [TCMDC-132047] | 111.8% | 
2 | CCCNC(=O)C1CCN(C(c2ccccc2)c2ccc(Cl)c(Cl)c2)CC1 (centres unmarked) [TCMDC-135517] | -34.35% | 
3 | COc1ccc(-c2cnc3ccc(NC4CCC(O)CC4)nn23)cn1 (centres unmarked) [TCMDC-136694] | 36.86% | 
4 | NCCCNc1ccc(-c2ccc(NC(=O)Nc3cc(C(F)(F)F)ccc3F)cc2)cn1 [TCMDC-133550] | 53.18% | 
5 | COc1ccc(Br)cc1/C=C/C(=O)Nc1cccc(C2CCCN(C)C2)c1 (centres unmarked) [TCMDC-133710] | 13.98% | 
6 | O=c1cc(NCCCNCc2cc(F)cc(C(F)(F)F)c2)[nH]c2ccccc12 [TCMDC-139726] | 25.21% | 
7 | Cc1nc(N=C(N)N)nc2cc3c(cc12)CCC3 [TCMDC-141187] | 84.12% | 
8 | COc1cc(Cl)c(C)cc1-n1cc(C(=O)c2cc(Br)ccc2O)cc(C#N)c1=O [TCMDC-123630] | -51.04% | 
9 | CN(CC(=O)Nc1ccc(F)cc1)C(=O)c1ccc(-c2ccc(F)cc2)o1 [TCMDC-125342] | 61.72% | 
10 | Cc1c(C)n(Cc2ccccc2)c2ncnc(OC3CCN(CC(=O)NCC4CC4)CC3)c12 [TCMDC-125326] | -12.47% | 
11 | Cc1ccc(Cc2c(C)nc3nc(N)nc(N)c3c2C)cc1 [TCMDC-137657] | -7.172% | 
12 | Oc1ccc2[nH]c(-c3cccc(F)c3)nc2c1CN1CCC(N2CCCC2)CC1 [TCMDC-136357] | -60.35% | 
13 | CN(c1ccccc1)c1ccnc(/N=C(\N)Nc2ccc(Cl)cc2)n1 [TCMDC-138941] | 49.31% | 
14 | O=C(/C=C/c1cccc2ccccc12)NCCCCCN1CCC(c2c[nH]c3ccccc23)CC1 [TCMDC-139208] | 101.3% | 
15 | Cc1noc(C)c1-c1ccc2c(Nc3ccccc3C(C)(C)C)c(C(=O)NC3CCCC3)cnc2c1.Cl [TCMDC-136365] | -46.26% | 
16 | CCCC(C)Nc1nc(C)cc(N[C@@H](CC(C)C)C(=O)Nc2ccc(OC)cc2)n1 (some centres unmarked) [TCMDC-134896] | -21.51% | 
17 | CN(C)CCOc1ccnc2ccc(NC(=O)Cc3ccc(-c4ccncc4)c4ccccc34)cc12 [TCMDC-139162] | 6.193% | 
18 | O=C(NCCCCN1CCC(c2ccc3ccccc3c2O)CC1)c1ccc(NC(=O)c2ccc(Cl)cc2)cc1 [TCMDC-138654] | 82.05% | 
19 | O=[N+]([O-])c1cc(C(c2ccc(O)c([N+](=O)[O-])c2)C(Cl)(Cl)Cl)ccc1O [TCMDC-124158] | 25.13% | 
20 | CCc1cc2c3c(N)nc(N)nc3ccc2n1C(C)(C)C [TCMDC-137306] | 29.54% | 
21 | O=C(Cc1cnc[nH]1)Nc1ccc(-c2cccc(-c3nc4ccc(F)cc4[nH]3)c2)cc1 [TCMDC-136941] | 11.61% | 
22 | Cc1ccc2[nH]c3c(c2c1)CC(C(=O)NCCC(C)C)NC31CCN(Cc2ccccc2)CC1 (centres unmarked) [TCMDC-141090] | 28.05% | 

Row | SMILES | % Inhibition | % Inhibition (% Inhibition)
23 | CCOc1cc(C(=O)NCCN(CC)c2cccc(C)c2)ccc1-c1nc2ccc(Cl)cc2[nH]1 [TCMDC-140916] | -6.076% | 
24 | CC(C)c1sc(N2CCN(C)CC2)nc1C(=O)NCCc1ccc(Cl)c(Cl)c1 [TCMDC-134295] | 11.7% | 
25 | COc1ccc(OC)c(-c2ccc(O)c(CNCC(C)c3ccccc3)c2)c1 (centres unmarked) [TCMDC-124647] | 7.623% | 
26 | CC(C)C[C@@H](CNC[C@H](CC(C)C)NC(=O)OC(C)(C)C)NC(=O)OC(C)(C)C [TCMDC-132080] | -74.95% | 
27 | CCOc1cc2ncnc(Nc3ccc(OCc4ccccc4Br)c(OC)c3)c2cc1OCC [TCMDC-131938] | -6.786% | 
28 | CC(C)C1=C[C@H]2C[C@]3(C4OCCO4)[C@@H]4CC[C@@H](C)[C@H]4C[C@@]2(C(=O)OCC2COCO2)[C@]13C(=O)OC(c1ccccc1)c1ccccc1 (some centres unmarked) [TCMDC-131949] | -14.13% | 
29 | c1ccc2c(c1)CN(Cc1cc3ccccc3[nH]1)CC1(CCN(Cc3c[nH]c4cnccc34)CC1)O2 [TCMDC-133376] | 66.92% | 
30 | Cc1cccc2[nH]c(=O)c([N+](=O)[O-])c(O)c12 [TCMDC-131384] | -28.29% | 
31 | Cc1[nH]c(C)c(-c2ccc(-c3cccc(Cl)c3)nc2)c(=O)c1Br [TCMDC-136160] | 67.06% | 
32 | CC(C)Oc1cc2c(cc1NS(=O)(=O)c1ccc(-c3ccc(Cl)cc3)cc1)CCN(C)CC2 [TCMDC-141459] | 21.1% | 
33 | C=C[C@H]1CN2CC[C@H]1C[C@H]2[C@H](O)c1ccnc2ccc(OC)cc12 [TCMDC-125479] |  | -1.021%
34 | COc1ccc(CC(=O)NC(CCN2CCC3(CC2)CN(S(C)(=O)=O)c2ccccc23)c2ccc(Cl)c(Cl)c2)cc1OC (stereo not drawn) [TCMDC-141764] | 25.44% | 
35 | O=C(O)C(F)(F)F.O=C(O)Cc1ccc(-c2c[nH]c3ncc(-c4cccc5ncccc45)cc23)cc1 [TCMDC-136372] | 46.28% | 
36 | COc1ccccc1N1CCN(C(C(=O)NCc2ccc3c(c2)OCO3)c2ccc(C)cc2)CC1 (centres unmarked) [TCMDC-135503] | -4.748% | 
37 | CN1CCN(c2nsc3ccc(-c4ccc(NC(=O)Nc5ccccc5)cc4)cc23)CC1 [TCMDC-133437] | 50.88% | 
38 | COc1ccccc1CN1CCC(NC(=O)c2ccc(-c3cccc(Cl)c3)s2)CC1 [TCMDC-134356] | -14.44% | 
39 | Nc1cccc(CNCc2ccc(-c3cccc(-c4nc5ccc(F)cc5[nH]4)c3)cc2)c1 [TCMDC-132937] | -46.54% | 
40 | CC(C)COc1ccc(Cl)cc1Cc1nc(-c2nc3c(CN4CCN(C)CC4)cccc3[nH]2)cs1 [TCMDC-132173] | 82.6% | 
41 | CC1(C)N=C(N)N=C(N)N1OCCSc1ccc(Cl)c(Cl)c1 [TCMDC-131704] | 5.969% | 
42 | O=C(NCCCNc1ccc2ccccc2n1)c1cc2c(Cl)cc(Cl)cc2[nH]1 [TCMDC-140378] | 3.853% | 
43 | Cc1cc(C2CCN(CCCCNC(=O)c3ccc(-c4ccc(C(F)(F)F)cc4)cc3)CC2)c(C)cc1OCC#N [TCMDC-138799] | 37.57% | 
44 | CNC(=O)NC1=NC(C)(C)N(OCCCOc2cc(Cl)c(Cl)cc2Cl)C(N)=N1 [TCMDC-131701] | 9.937% | 

Row | SMILES | % Inhibition | % Inhibition (% Inhibition)
45 | O=c1c2sc(-c3ccc(Cl)cc3)cc2ncn1Cc1ccc(OCCN2CCCC2)c2ccccc12 [TCMDC-135387] | 24.51% | 
46 | O=C(O)C(F)(F)F.c1cc(-c2ccc(CN3CCN(c4ccncc4)CC3)cc2)cc(-c2nc3ccccc3[nH]2)c1 [TCMDC-132556] | 5.696% | 
47 | CS(=O)(=O)c1ccc2c(c1)CCN(CCC1CCC(NC(=O)C(=Cc3ccc(Cl)cc3Cl)c3ccc(-c4ccccc4)cc3)CC1)CC2 (centres unmarked) [TCMDC-141426] | -11.75% | 
48 | Cc1c(C(C)(C)C)ccc2nc(N)nc(N)c12 [TCMDC-137831] | -39.39% | 
49 | CC(C)(C)Nc1cc(C2CC2)nc(-c2ccccn2)n1 [TCMDC-124453] | 105.8% | 
50 | Oc1c(C(Nc2nc3ccccc3s2)c2ccc(OC(F)F)cc2)ccc2cccnc12 (centres unmarked) [TCMDC-124379] | 115.4% | 
51 | CC12CCC(C(=O)N(CC(O)Cn3c4ccc(Cl)cc4c4cc(Cl)ccc43)C1=O)C2(C)C (centres unmarked) [TCMDC-125719] | 82.98% | 
52 | O=[N+]([O-])c1ccc(Nc2nc(N/N=C/c3cc(Cl)cc(Cl)c3O)nc(Nc3ccccc3)n2)cc1 [TCMDC-123854] | 16.66% | 
53 | CCCNS(=O)(=O)c1ccc(NC(=O)C(C)Oc2ccc([N+](=O)[O-])cc2)cc1 (centres unmarked) [TCMDC-125122] | 65.91% | 
54 | COc1cc2nc(NCC3CCCCC3)nc(NCc3ccccc3)c2cc1OC [TCMDC-132014] | 59.54% | 
55 | CCN(CC)CCNc1nccc(N(C)c2ccc(NC(=O)Nc3cc(C(F)(F)F)ccc3F)cc2)n1 [TCMDC-141632] | 74.5% | 
56 | NC(=O)COc1c(C2CCN(CCCCNC(=O)c3ccc(-c4ccc(Cl)cc4)c(O)c3)CC2)ccc2c1CCCC2 [TCMDC-133379] | 84.67% | 
57 | O=C(/C=C/c1ccc(Cl)c(Cl)c1)NCC1CCC(N2CCC(c3c[nH]c4ccccc34)CC2)CC1 (centres unmarked) [TCMDC-139676] | 103.8% | 
58 | NCc1ccc(-c2ccccc2CN(C(=O)Nc2ccccc2)C2CCN(Cc3ccccc3)CC2)cc1 [TCMDC-140577] | 94.87% | 
59 | CN(C)CCCOc1ccccc1CN1CC[C@H](NC(=O)c2ccc(Cl)c(Cl)c2)C1 [TCMDC-140310] | -1.9% | 
60 | CC1(C)N=C(N)N=C(N)C1c1ccc(Cl)cc1 (stereo not drawn) [TCMDC-137610] | 17.18% | 
61 | CCc1cn2c3c(cc(C(=O)N[C@@H](Cc4ccccc4)[C@H](O)CNC4CCCCC4)cc13)N(C)S(=O)(=O)C2 [TCMDC-135389] | 12.74% | 
62 | O=C(/C=C/c1cc(C(F)(F)F)ccc1F)NC1CCC(CN2CCC(c3c[nH]c4ccccc34)CC2)CC1 (stereo not drawn) [TCMDC-139855] | -4.527% | 
63 | CN(CCCCCN1CCC(NC(=O)Nc2ccc(C(F)(F)F)cc2)C1)C(=O)/C=C/c1ccc(Cl)c(Cl)c1 (centres unmarked) [TCMDC-139531] | 79.06% | 
64 | c1ccc2c3c([nH]c2c1)C(c1ccc2c(c1)CCO2)N(c1ncnc(N2CCN(CCCN4CCOCC4)CC2)n1)CC3 (stereo not drawn) [TCMDC-138517] | 42.57% | 
65 | COc1cccc(C(=O)NC(c2ccc(Cl)cc2Cl)c2cc(Cl)c3cccnc3c2O)c1 (centres unmarked) [TCMDC-124342] | 31.32% | 
